Laboratory results taken from the supplement of paper PMC7765376.
Where a name gives a salt, the structure may show the parent alone. Whole data set: some 1,500 compounds, median “Excess HSA synergy score (sum over dose matrix of excess over highest single agent)” near 43, cut for the lowest 2% near -900. The list comes from a sample in which the lowest values are over-represented; it also holds similar structures and randomly drawn compounds.

Test system: PEO-1
Assay: Excess HSA synergy score (sum over dose matrix of excess over highest single agent) (score (summed % response)); higher = less synergy / more antagonism (negative = synergy)
Conditions: 72 h, read-out: viability/apoptosis luminescence (CellTiter-Glo or Caspase3-Glo / not stated per table)
[1] = matrix design: 6x6, 5-fold dilutions (primary screen)
[2] = matrix design: 10x10, 9-step dilutions (confirmatory)

| Compound | Excess HSA synergy score [1] | Excess HSA synergy score [2] |
| --- | --- | --- |
| CC(C)C[C@@H](C=O)NC(=O)[C@H](CC(C)C)NC(=O)[C@H](CC(C)C)NC(=O)OCc1ccccc1 + CC[C@H](NC(=O)[C@H](C)NC)C(=O)N1C[C@@H](O)C[C@H]1Cc1c(-c2[nH]c3cc(F)ccc3c2C[C@@H]2C[C@H](O)CN2C(=O)[C@H](CC)NC(=O)[C@H](C)NC)[nH]c2cc(F)ccc12 [Birinapant] | 36.9 |  |
| CN1CCCC(n2nc(Cc3ccc(Cl)cc3)c3ccccc3c2=O)CC1 (configuration not stated) [Azelastine hydrochloride] + CC[C@H](NC(=O)[C@H](C)NC)C(=O)N1C[C@@H](O)C[C@H]1Cc1c(-c2[nH]c3cc(F)ccc3c2C[C@@H]2C[C@H](O)CN2C(=O)[C@H](CC)NC(=O)[C@H](C)NC)[nH]c2cc(F)ccc12 [Birinapant] | -156 |  |
| CN1C(=O)C[C@@H](C(=O)N[C@@H](Cc2c[nH]cn2)C(=O)N2CCC[C@H]2C(N)=O)NC1=O [Taltirelin] + CC[C@H](NC(=O)[C@H](C)NC)C(=O)N1C[C@@H](O)C[C@H]1Cc1c(-c2[nH]c3cc(F)ccc3c2C[C@@H]2C[C@H](O)CN2C(=O)[C@H](CC)NC(=O)[C@H](C)NC)[nH]c2cc(F)ccc12 [Birinapant] | 10.4 |  |
| CN(C)c1nc(Cc2ccc(NC(=O)c3ccc4ccccc4c3)cc2)nc(Cl)c1CC(=O)O + CC[C@H](NC(=O)[C@H](C)NC)C(=O)N1C[C@@H](O)C[C@H]1Cc1c(-c2[nH]c3cc(F)ccc3c2C[C@@H]2C[C@H](O)CN2C(=O)[C@H](CC)NC(=O)[C@H](C)NC)[nH]c2cc(F)ccc12 [Birinapant] | 169 |  |
| O=C(c1cc(Cc2n[nH]c(=O)c3ccccc23)ccc1F)N1CCN(C(=O)C2CC2)CC1 [Olaparib] + CC[C@H](NC(=O)[C@H](C)NC)C(=O)N1C[C@@H](O)C[C@H]1Cc1c(-c2[nH]c3cc(F)ccc3c2C[C@@H]2C[C@H](O)CN2C(=O)[C@H](CC)NC(=O)[C@H](C)NC)[nH]c2cc(F)ccc12 [Birinapant] | -98.9 | -1730 |
| N#Cc1ccc(COC[C@H]2O[C@@H](n3c(NCc4ccc(Cl)c(Cl)c4)nc4c(N)ncnc43)[C@H](O)[C@@H]2O)cc1 + CC[C@H](NC(=O)[C@H](C)NC)C(=O)N1C[C@@H](O)C[C@H]1Cc1c(-c2[nH]c3cc(F)ccc3c2C[C@@H]2C[C@H](O)CN2C(=O)[C@H](CC)NC(=O)[C@H](C)NC)[nH]c2cc(F)ccc12 [Birinapant] | -237 |  |
| Cc1nc(N)ncc1-c1nc(N2CCOCC2)c2sc(C(C)(C)O)cc2n1 + CC[C@H](NC(=O)[C@H](C)NC)C(=O)N1C[C@@H](O)C[C@H]1Cc1c(-c2[nH]c3cc(F)ccc3c2C[C@@H]2C[C@H](O)CN2C(=O)[C@H](CC)NC(=O)[C@H](C)NC)[nH]c2cc(F)ccc12 [Birinapant] | -47.1 |  |
| COc1ccc(-c2ccc3c(N4CCOCC4)nc(N4C[C@@H](C)O[C@@H](C)C4)nc3n2)cc1CO + CC[C@H](NC(=O)[C@H](C)NC)C(=O)N1C[C@@H](O)C[C@H]1Cc1c(-c2[nH]c3cc(F)ccc3c2C[C@@H]2C[C@H](O)CN2C(=O)[C@H](CC)NC(=O)[C@H](C)NC)[nH]c2cc(F)ccc12 [Birinapant] | -161 |  |
| N=C(NCCCCCCNC(=N)NC(=N)Nc1ccc(Cl)cc1)NC(=N)Nc1ccc(Cl)cc1 [Chlorhexidine] + CC[C@H](NC(=O)[C@H](C)NC)C(=O)N1C[C@@H](O)C[C@H]1Cc1c(-c2[nH]c3cc(F)ccc3c2C[C@@H]2C[C@H](O)CN2C(=O)[C@H](CC)NC(=O)[C@H](C)NC)[nH]c2cc(F)ccc12 [Birinapant] | -4.24 |  |
| COc1ccc(S(=O)(=O)N(C(C)=O)c2ccccc2/C=C/c2cc[n+]([O-])cc2)cc1 + CC[C@H](NC(=O)[C@H](C)NC)C(=O)N1C[C@@H](O)C[C@H]1Cc1c(-c2[nH]c3cc(F)ccc3c2C[C@@H]2C[C@H](O)CN2C(=O)[C@H](CC)NC(=O)[C@H](C)NC)[nH]c2cc(F)ccc12 [Birinapant] | -72.6 |  |
| Nc1nc(=O)c2c([nH]1)NCC(CNc1ccc(C(=O)N[C@@H](CCC(=O)O)C(=O)O)cc1)N2C=O (some centres not stated) [Calcium folinate] + CC[C@H](NC(=O)[C@H](C)NC)C(=O)N1C[C@@H](O)C[C@H]1Cc1c(-c2[nH]c3cc(F)ccc3c2C[C@@H]2C[C@H](O)CN2C(=O)[C@H](CC)NC(=O)[C@H](C)NC)[nH]c2cc(F)ccc12 [Birinapant] | 148 |  |
| CC(C)(O)c1cc2nc(-c3cnc(N)nc3)nc(N3CCOCC3)c2s1 + CC[C@H](NC(=O)[C@H](C)NC)C(=O)N1C[C@@H](O)C[C@H]1Cc1c(-c2[nH]c3cc(F)ccc3c2C[C@@H]2C[C@H](O)CN2C(=O)[C@H](CC)NC(=O)[C@H](C)NC)[nH]c2cc(F)ccc12 [Birinapant] | 72.3 |  |
| C/C(=N\NC(=S)N1CCC1)c1ccccn1 + CC[C@H](NC(=O)[C@H](C)NC)C(=O)N1C[C@@H](O)C[C@H]1Cc1c(-c2[nH]c3cc(F)ccc3c2C[C@@H]2C[C@H](O)CN2C(=O)[C@H](CC)NC(=O)[C@H](C)NC)[nH]c2cc(F)ccc12 [Birinapant] | -323 | -1630 |
| CN(C)/[N+]([O-])=N/Oc1cc(ON[N+](=O)N2CCN(C(=O)c3cc(Cc4n[nH]c(=O)c5ccccc45)ccc3F)CC2)c([N+](=O)[O-])cc1[N+](=O)[O-] + CC[C@H](NC(=O)[C@H](C)NC)C(=O)N1C[C@@H](O)C[C@H]1Cc1c(-c2[nH]c3cc(F)ccc3c2C[C@@H]2C[C@H](O)CN2C(=O)[C@H](CC)NC(=O)[C@H](C)NC)[nH]c2cc(F)ccc12 [Birinapant] | 162 |  |
| N#CN=C(NCCCCCCOc1ccc(Cl)cc1)Nc1ccncc1 + CC[C@H](NC(=O)[C@H](C)NC)C(=O)N1C[C@@H](O)C[C@H]1Cc1c(-c2[nH]c3cc(F)ccc3c2C[C@@H]2C[C@H](O)CN2C(=O)[C@H](CC)NC(=O)[C@H](C)NC)[nH]c2cc(F)ccc12 [Birinapant] | -214 | -1410 |
| COc1ccc(-c2nc(N3CCOCC3)c3sc(CN(C)c4ncc(C(=O)NO)cn4)cc3n2)cn1 + CC[C@H](NC(=O)[C@H](C)NC)C(=O)N1C[C@@H](O)C[C@H]1Cc1c(-c2[nH]c3cc(F)ccc3c2C[C@@H]2C[C@H](O)CN2C(=O)[C@H](CC)NC(=O)[C@H](C)NC)[nH]c2cc(F)ccc12 [Birinapant] | -204 | -1340 |
| O=C(NC1CC1)c1cccc(-c2ccc3c(NC(=O)C4CC4)n[nH]c3c2)c1 + CC[C@H](NC(=O)[C@H](C)NC)C(=O)N1C[C@@H](O)C[C@H]1Cc1c(-c2[nH]c3cc(F)ccc3c2C[C@@H]2C[C@H](O)CN2C(=O)[C@H](CC)NC(=O)[C@H](C)NC)[nH]c2cc(F)ccc12 [Birinapant] | 81.8 |  |
| Cc1n[nH]c(C)c1Cc1sc2c(c1C(=O)N1C[C@H](O)CO1)c(=O)n(C)c(=O)n2CC(C)C + CC[C@H](NC(=O)[C@H](C)NC)C(=O)N1C[C@@H](O)C[C@H]1Cc1c(-c2[nH]c3cc(F)ccc3c2C[C@@H]2C[C@H](O)CN2C(=O)[C@H](CC)NC(=O)[C@H](C)NC)[nH]c2cc(F)ccc12 [Birinapant] | 60.3 |  |
